PubChem BioAssay (NCATS)
Values joined by “and” are separate entries in the source; they are usually repeats but may differ in a detail not shown here. Equal values may be shown once. Results filed as inconclusive are left out. More than one record can exist for a structure, and the calls need not agree. Active and inactive are the calls of the source. Unless noted, calls follow the shape of the dose curve; as a rule, active = well fitted curve in either direction with a large enough effect (not every such curve was filed as active); inconclusive = small, poorly fitted or top-dose-only effect, or another doubt; inactive = flat fitted curve, though single readings scatter.

Legend:
[1] = AP1 Signaling Pathway (AID 357);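 also: ME-180 reporter cells stimulated with EGF at its EC50 level; % is scaled to controls: 0 for no effect and ±100 for the full control effect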
Summary of the method: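 First, ME-180 AP-1-bla cells were cultured overnight at 37 °C in low-serum Opti-MEM. Next, titrated compounds with EC50 EGF were incubated 5 hours. Finally, CCF4 was added for 2.5 hours and the 460/530 nm ratio recorded.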

[2] = target: Cytochrome P450 1A2 (Homo sapiens) (UniProt P05177); assay: p450-cyp1a2 (AID 410; calls by dose curve; also: potency is read from the fitted curve at half-maximal effect;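 as to activity change, negative = inhibition: -100% = full effect of reference inhibitor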)
Chain of Cytochrome P450 1A2 (Homo sapiens) (P05177 whole entry, looked up): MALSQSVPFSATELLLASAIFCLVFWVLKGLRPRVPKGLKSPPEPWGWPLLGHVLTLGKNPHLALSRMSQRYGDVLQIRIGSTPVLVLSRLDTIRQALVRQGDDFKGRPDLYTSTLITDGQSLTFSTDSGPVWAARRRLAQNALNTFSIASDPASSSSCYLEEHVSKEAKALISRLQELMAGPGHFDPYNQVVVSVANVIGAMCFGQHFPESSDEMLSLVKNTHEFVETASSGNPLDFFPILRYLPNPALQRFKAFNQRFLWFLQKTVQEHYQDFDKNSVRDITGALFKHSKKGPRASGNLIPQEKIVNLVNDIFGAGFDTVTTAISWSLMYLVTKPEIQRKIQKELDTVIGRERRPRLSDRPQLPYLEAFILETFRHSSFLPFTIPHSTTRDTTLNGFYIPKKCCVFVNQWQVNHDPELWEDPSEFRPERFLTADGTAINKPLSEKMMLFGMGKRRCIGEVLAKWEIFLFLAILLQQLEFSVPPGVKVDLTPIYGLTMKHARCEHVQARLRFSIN
Summary of the method: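 20nM CYP1A2 with 100uM Luciferin-ME (at Km) in 100mM KPO4; compound preincubated 10 min, NADPH regeneration added, 60 min at room temperature. Luciferin quantified by luminescence after detection reagent; normalized to 57 uM furafylline.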

[3] = NFAT Signaling Pathway (AID 444); settings: Jurkat NFAT-bla M1, carbachol, beta-lactamase ratio, 5 h;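 also: carbachol stimulus at about its EC50 of 1 µM final; % is scaled to controls: 0 for no effect and ±100 for the full control effect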
Summary of the method: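 Jurkat cells carrying an NFAT-driven β-lactamase reporter and co-transfected muscarinic M1 receptor were treated with compound plus carbachol (1 uM final, an EC50 level) for 5 h at 37 °C. CCF4 loading followed for 1 h at RT; 460/530 nm ratio gave %activity.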

[4] = Stat Signaling Pathway (AID 446);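 also: ME-180 cervical cancer cells given 40 pM IL-6 alongside compound; SIE-controlled beta-lactamase reporter measured as 460/530 nm FRET emission ratio; % is scaled to controls: 0 for no effect and ±100 for the full control effect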
Summary of the method: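 Reporter line: ME-180 cervical carcinoma, SIE-beta-lactamase. Treatment: compound with 40 pM IL-6, 5 hrs, 37 C, in low-serum OPTI-MEM with 10 mM HEPES pH 7.3. Detection: 460/530 nm fluorescence.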

[5] = target: Glucocorticoid receptor (Homo sapiens) (UniProt P04150); assay: GR-EFC Redistribution (AID 451; calls by dose curve; also: potency is read from the fitted curve at half-maximal effect); settings: CHO-K1 GR-EFC translocation, beta-gal luminescence, 2 h
Chain of Glucocorticoid receptor (Homo sapiens) (P04150 whole entry, looked up, the tested form may be a part): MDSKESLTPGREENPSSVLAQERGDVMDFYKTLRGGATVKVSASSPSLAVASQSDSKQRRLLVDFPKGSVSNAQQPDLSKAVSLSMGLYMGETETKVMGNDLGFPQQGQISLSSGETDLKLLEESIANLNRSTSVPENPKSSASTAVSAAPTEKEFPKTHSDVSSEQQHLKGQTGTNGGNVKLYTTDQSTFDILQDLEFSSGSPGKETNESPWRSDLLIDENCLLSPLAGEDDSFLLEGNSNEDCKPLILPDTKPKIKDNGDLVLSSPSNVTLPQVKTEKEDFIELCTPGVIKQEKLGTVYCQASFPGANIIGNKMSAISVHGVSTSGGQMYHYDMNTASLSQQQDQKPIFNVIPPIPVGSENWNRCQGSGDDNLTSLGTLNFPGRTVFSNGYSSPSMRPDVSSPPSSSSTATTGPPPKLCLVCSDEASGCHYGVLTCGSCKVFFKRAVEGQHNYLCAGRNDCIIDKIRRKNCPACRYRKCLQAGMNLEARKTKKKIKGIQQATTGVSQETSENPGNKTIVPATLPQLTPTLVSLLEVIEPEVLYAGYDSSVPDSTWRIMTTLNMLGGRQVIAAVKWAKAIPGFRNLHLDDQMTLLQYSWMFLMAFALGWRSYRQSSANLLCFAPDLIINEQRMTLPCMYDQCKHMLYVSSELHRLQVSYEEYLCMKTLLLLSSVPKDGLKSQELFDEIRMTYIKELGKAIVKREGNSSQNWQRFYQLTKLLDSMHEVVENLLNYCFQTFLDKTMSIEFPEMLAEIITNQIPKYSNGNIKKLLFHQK
Summary of the method: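 CHO-K1 cells stably expressing nuclear-localized β-gal enzyme acceptor and GR fused C-terminally to the enzyme donor fragment; ligand-driven nuclear translocation restores β-gal by complementation. Compounds titrated up to 46 uM final, 2 h at 37 °C; luminescence read.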

[6] = target: Mitogen-activated protein kinase 10 (Mus musculus) (UniProt Q61831); assay: JNK3 AlphaScreen Assay (AID 530);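 also: kinase came from lysate of stimulated human HepG2 cells; signal reports phosphorylation of biotinylated GST-cJun 1-79 at Ser73 with 10 µM ATP; % is scaled to controls: 0 for no effect and ±100 for the full control effect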
Summary of the method: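 Inhibitors reduce antibody binding to phosphorylated biotin-cJun, lowering AlphaScreen luminescence. Lysates from HepG2 cells pre-activated by IL-1beta plus TNF-alpha supplied JNK3; compounds were titrated.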

[7] = target: 3',5'-cyclic-AMP phosphodiesterase 4B (Homo sapiens) (UniProt Q07343); assay: qHTS Assay for Inhibitors of PDE-IV (AID 607; active = well fitted activation curve with a large enough effect in the main read-out, with a control signal flat, not every such curve was filed as active; also: % of control where 0% means no effect)
Chain of 3',5'-cyclic-AMP phosphodiesterase 4B (Homo sapiens) (Q07343 whole entry, looked up): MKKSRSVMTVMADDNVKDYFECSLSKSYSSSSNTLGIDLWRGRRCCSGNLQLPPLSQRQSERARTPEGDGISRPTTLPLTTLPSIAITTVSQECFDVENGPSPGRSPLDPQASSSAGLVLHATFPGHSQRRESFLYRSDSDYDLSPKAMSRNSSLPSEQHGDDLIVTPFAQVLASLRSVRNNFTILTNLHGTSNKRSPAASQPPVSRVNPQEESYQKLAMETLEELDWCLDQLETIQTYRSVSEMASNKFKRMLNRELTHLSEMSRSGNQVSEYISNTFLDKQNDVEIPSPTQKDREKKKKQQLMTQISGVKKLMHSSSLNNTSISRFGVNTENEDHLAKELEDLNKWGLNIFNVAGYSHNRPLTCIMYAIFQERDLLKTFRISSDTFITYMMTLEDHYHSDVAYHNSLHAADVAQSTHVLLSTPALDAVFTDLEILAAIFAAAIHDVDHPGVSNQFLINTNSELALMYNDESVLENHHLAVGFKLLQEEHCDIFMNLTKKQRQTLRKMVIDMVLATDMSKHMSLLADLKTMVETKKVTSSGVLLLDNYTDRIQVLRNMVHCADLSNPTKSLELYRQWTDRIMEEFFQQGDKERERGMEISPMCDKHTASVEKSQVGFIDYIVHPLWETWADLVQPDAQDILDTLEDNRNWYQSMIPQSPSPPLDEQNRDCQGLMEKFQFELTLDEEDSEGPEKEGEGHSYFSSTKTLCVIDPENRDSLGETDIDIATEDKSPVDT
Summary of the method: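 Cell-based read-out of cAMP via a modified cyclic nucleotide-gated channel and membrane potential dye (535/590 nm) in HEK293 cells expressing PDE4 endogenously. Compounds tested up to 22.9 uM final; 100 uM RO 20-1724 reference.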

[8] = target: Cytochrome P450 3A4 (Homo sapiens) (UniProt P08684); assay: qHTS Assay for Activators of Cytochrome P450 3A4 (AID 885; active = well fitted curve in the direction sought with a large enough effect; an effect the other way counts as inactive or inconclusive; also: nearly all actives have a fitted effect of over 65% in size)
Chain of Cytochrome P450 3A4 (Homo sapiens) (P08684 whole entry, looked up): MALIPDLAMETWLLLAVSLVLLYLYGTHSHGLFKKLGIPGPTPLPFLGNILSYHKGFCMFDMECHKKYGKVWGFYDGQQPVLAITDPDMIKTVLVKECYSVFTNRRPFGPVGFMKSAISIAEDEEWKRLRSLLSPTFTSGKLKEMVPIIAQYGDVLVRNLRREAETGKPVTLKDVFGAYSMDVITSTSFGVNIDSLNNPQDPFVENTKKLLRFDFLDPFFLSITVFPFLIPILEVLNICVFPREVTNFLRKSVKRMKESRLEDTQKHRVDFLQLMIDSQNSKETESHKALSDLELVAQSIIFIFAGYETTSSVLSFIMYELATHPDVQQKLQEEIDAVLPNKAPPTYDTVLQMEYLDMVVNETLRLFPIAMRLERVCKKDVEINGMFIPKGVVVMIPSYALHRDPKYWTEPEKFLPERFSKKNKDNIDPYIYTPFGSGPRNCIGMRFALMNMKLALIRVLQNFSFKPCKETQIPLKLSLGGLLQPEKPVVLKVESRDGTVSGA
Summary of the method: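 Signal was normalized against complete inhibition by 57 uM ketoconazole. The reaction used 20nM CYP3A4 with 25uM Luciferin-PPXE, 10-min compound preincubation and a 60-min NADPH-supported step at RT.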

[9] = qHTS Assay for Lipid Storage Modulators (AID 1519; calls by dose curve); settings: Drosophila S3 cells, BODIPY lipid droplet/cell ratio, laser cytometry, cells loaded with oleic acid; for activity change, negative = inhibition: at 25.7 µM (top of the series)
Summary of the method: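 Cells seeded at 5,000 per well were treated with compounds over a concentration series and loaded with oleic acid (400 uM, as added). Lipid droplet fluorescence (488 nm excitation, 500-530 nm channel) was read by laser-scanning cytometry and normalized to 20 uM Triacsin C.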

[10] = target: Glucocorticoid receptor (Homo sapiens) (UniProt P04150); assay: GR-GFP Redistribution (AID 450;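 active = compounds whose dose series gives a full or clear partial fitted curve of increased nuclear translocation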; also: potency is read from the fitted curve at half-maximal effect); settings: U2OS GR-GFP nuclear translocation, laser cytometry, 2 h
[11] = target: Cytochrome P450 3A4 (Homo sapiens) (UniProt P08684); assay: qHTS Assay for Inhibitors and Substrates of Cytochrome P450 3A4 (AID 884; active = well fitted curve in the direction sought with a large enough effect; an effect the other way counts as inactive or inconclusive; also: potency is read from the fitted curve at half-maximal effect; nearly all actives have a fitted effect of over 50% in size)
Summary of the method: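 20 nM human CYP3A4 with 25 uM Luciferin-PPXE (at KM) in 200 mM KPO4, preincubated 10 min with compound; NADPH regeneration started a 60 min RT reaction. Luciferin detected by luminescence, normalized to 57 uM ketoconazole as full inhibition.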

[12] = qHTS profiling for inhibitors of Plasmodium falciparum proliferation (AID 504749; active = well fitted curve in the direction sought with a large enough effect; an effect the other way counts as inactive or inconclusive;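 also: 0% = DMSO vehicle and full inhibition = artemisinin control; nearly all actives have a fitted effect of over 60% in size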); settings: P. falciparum in erythrocytes, SYBR Green DNA, 72 h
Summary of the method: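 Parasite proliferation within erythrocytes, 72 h exposure. Endpoint: SYBR Green I fluorescence after overnight lysis at room temperature. Controls: 0.29 uM artemisinin, DMSO.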

[13] = target: Ubiquitin carboxyl-terminal hydrolase 1 (Homo sapiens) (UniProt O94782); assay: Inhibitors of USP1/UAF1: Pilot qHTS (AID 504865; active = well fitted curve in the direction sought with a large enough effect; an effect the other way counts as inactive or inconclusive; also: nearly all actives have a fitted effect of over 35% in size; also: potency is read from the fitted curve at half-maximal effect)
Chain of Ubiquitin carboxyl-terminal hydrolase 1 (Homo sapiens) (O94782 whole entry, looked up): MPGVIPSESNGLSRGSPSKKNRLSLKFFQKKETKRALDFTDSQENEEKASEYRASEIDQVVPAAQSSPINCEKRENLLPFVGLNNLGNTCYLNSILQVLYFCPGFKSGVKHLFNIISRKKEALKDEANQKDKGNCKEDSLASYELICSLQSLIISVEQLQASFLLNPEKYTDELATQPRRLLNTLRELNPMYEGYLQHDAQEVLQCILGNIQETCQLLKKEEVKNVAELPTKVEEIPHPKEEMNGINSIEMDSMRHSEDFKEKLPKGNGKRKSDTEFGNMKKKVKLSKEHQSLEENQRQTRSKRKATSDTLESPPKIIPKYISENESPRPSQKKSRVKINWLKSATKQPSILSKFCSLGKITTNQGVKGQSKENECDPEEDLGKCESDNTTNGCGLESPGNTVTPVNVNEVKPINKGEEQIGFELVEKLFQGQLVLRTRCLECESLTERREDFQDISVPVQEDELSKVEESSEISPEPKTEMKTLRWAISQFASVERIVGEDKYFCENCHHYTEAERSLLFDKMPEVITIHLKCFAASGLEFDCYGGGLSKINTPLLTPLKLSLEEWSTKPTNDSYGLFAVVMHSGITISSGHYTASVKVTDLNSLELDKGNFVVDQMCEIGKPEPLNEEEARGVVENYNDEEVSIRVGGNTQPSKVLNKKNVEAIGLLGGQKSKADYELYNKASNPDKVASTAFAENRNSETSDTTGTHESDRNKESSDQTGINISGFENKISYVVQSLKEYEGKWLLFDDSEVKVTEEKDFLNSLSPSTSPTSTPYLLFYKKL
Summary of the method: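 USP1/UAF1 complex at 1 nM preincubated 15 min at room temperature with compound, then Ub-Rho substrate added at 150 nM final. Fluorescence (480/540 nm) read kinetically in 50 mM HEPES pH 7.8, 0.5 mM EDTA, 1 mM TCEP, 0.1 mg/ml BSA, 0.01% Tween-20.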

[14] = measured here: cell count channel max response
[15] = measured here: lipid channel max response
[16] = at 12.8 µM (top of the series), parasite line A
[17] = at 12.8 µM (top of the series), parasite line B

SMILES	outcome [1]	Potency [2]	activity change, negative = inhibition ([3]; at 17.2 µM (top of the series))	activity change, negative = inhibition ([3]; at 38 µM (top of the series))	outcome [4]	Potency [5]	outcome [6]	Potency [7]	Potency [8]	activity change, negative = inhibition [9]	max response [9, 14]	max response [9, 15]	Potency [10]	Potency [11]	activity, negative = inhibition [12, 16]	Potency [13]	activity, negative = inhibition [12, 17]	activity, negative = inhibition ([12]; at 28.7 µM (top of the series), parasite line A)	activity, negative = inhibition ([12]; at 28.7 µM (top of the series), parasite line B)
C[C@]12CC[C@H](O)C[C@@H]1CC[C@H]1[C@H]2CC[C@]2(C)C(=O)CC[C@@H]12	inactive	inactive	4.61% (inactive) and 4.01% (inactive) and -7.96% (inactive)	8.64% (inactive)	inactive	> 46 µM (inactive) and > 20.6 µM (inactive)	inactive	inactive	inactive	-2.44% (inactive) and -2.6% (inactive) and -5.42% (inactive)	-9.77% and -5.73% and -17.9%	-12.1% and -8.44% and -22.6%	–	–	–	–	–	–	–
CC(C)c1c(CN(C)[C@@H](C)Cc2ccccc2)n(C)n(-c2ccccc2)c1=O	inactive	inactive	-17.7% (inactive)	–	inactive	> 20.6 µM (inactive)	–	inactive	inactive	-3.14% (inactive)	-13.6%	-14.7%	> 20.6 µM (inactive)	3.98 µM (active)	6.98% (inactive)	–	–	–	–
CN(C)C(=O)Oc1cc(OC(=O)N(C)C)cc([C@@H](O)CNC(C)(C)C)c1	inactive	inactive	-23.9% (inactive)	–	inactive	> 20.6 µM (inactive)	inactive	inactive	–	-0.844% (inactive)	2.58%	0.267%	> 20.6 µM (inactive)	–	1.47% (inactive)	inactive	-2.95% (inactive)	–	–
C[N+]1(C)[C@@H]2CC[C@H]1CC(OC(=O)[C@@H](CO)c1ccccc1)C2 (some centres undefined)	inactive	inactive	-48.4% (active)	-61.2% (active)	inactive	> 46 µM (inactive) and > 20.6 µM (inactive)	inactive	inactive	–	-3.15% (inactive)	-7.55%	-13.1%	> 46 µM (inactive) and > 20.6 µM (inactive)	–	-5.22% (inactive)	–	11.2% (inactive)	–	–
CN1CCc2cc3c(cc2[C@@H]1O)OCO3	inactive	inactive	-5.65% (inactive)	–	inactive	> 20.6 µM (inactive)	inactive	inactive	–	0.396% (inactive)	4.41%	3.98%	> 20.6 µM (inactive)	–	–	inactive	–	–	–
C=C1[C@@H]2CC[C@H]3[C@@]4(C)C[C@@H](O[C@@H]5O[C@H](CO)[C@H](OS(=O)(=O)O)[C@@H](OS(=O)(=O)O)[C@@H]5OC(=O)CC(C)C)C[C@@H](C(=O)O)[C@H]4CC[C@@]3(C2)[C@H]1O	inactive	inactive	13.2% (inactive)	–	inactive	> 20.6 µM (inactive)	inactive	inactive	–	-6.46% (inactive)	-23.7%	-28.9%	> 20.6 µM (inactive)	–	–	inactive	–	–	–
CC[C@@]1(c2ccc(N)cc2)CCC(=O)NC1=O	inactive	inactive	-14.6% (inactive)	6.21% (inactive)	inactive	> 46 µM (inactive) and > 20.6 µM (inactive)	inactive	inactive	inactive	0.179% (inactive)	-3.22%	-2.21%	> 46 µM (inactive) and > 20.6 µM (inactive)	–	–	inactive	–	3.34% (inactive)	3.27% (inactive)
COc1ccc(C[C@H]2c3cc(OC)c(OC)cc3CCN2C)cc1OC	inactive	inactive	-1.22% (inactive)	–	inactive	> 20.6 µM (inactive) and > 46 µM (inactive)	inactive	inactive	–	1.88% (inactive)	10%	12.8%	> 20.6 µM (inactive) and > 46 µM (inactive)	–	–	–	–	–	–
CCN1C[C@]2(C)CC[C@H](OC)[C@@]34[C@@H]2[C@H](OC(C)=O)[C@]2(OCO[C@@]25C[C@@H](OC)[C@@H]2C[C@@]3(O)[C@H]5[C@@H]2OC)[C@H]14	inactive	inactive	-4.41% (inactive)	–	inactive	> 20.6 µM (inactive)	–	inactive	inactive	-1.59% (inactive)	-0.005%	0.99%	> 20.6 µM (inactive)	–	–	inactive	–	–	–
CN1C(=O)CCS(=O)(=O)[C@@H]1c1ccc(Cl)cc1	inactive	inactive	1.85% (inactive)	–	inactive	> 20.6 µM (inactive)	inactive	inactive	–	-0.668% (inactive)	-4.45%	-4.68%	> 20.6 µM (inactive)	–	–	–	–	–	–
COc1cc2c(c(OC)c1OC)-c1ccc(O)c(=O)cc1[C@H](N)CC2	inactive	inactive	14.9% (inactive)	–	inactive	> 20.6 µM (inactive)	inactive	inactive	inactive	1.48% (inactive)	-6.02%	-4.27%	> 20.6 µM (inactive)	–	–	inactive	–	–	–
COC1=C[C@H]2C3=C([C@H]2C1=O)[C@H](NC(C)=O)CCc1cc(OC)c(OC)c(OC)c13	inactive	inactive	-4.77% (inactive)	–	inactive	> 20.6 µM (inactive)	inactive	inactive	–	0.263% (inactive)	1.69%	2.18%	> 20.6 µM (inactive)	–	–	inactive	–	–	–
CCC[C@@](C)(COC(N)=O)COC(=O)NC(C)C	inactive	inactive	-5.77% (inactive)	-2.28% (inactive)	inactive	–	inactive	inactive	–	-3.74% (inactive)	10.2%	7.74%	–	–	–	inactive	–	–	–
C[C@@]12CCC(=O)C=C1C=C[C@H]1[C@H]3CC[C@](O)(CCC(=O)O)[C@]3(C)CC[C@@H]12	inactive	inactive	-1.71% (inactive)	–	inactive	> 20.6 µM (inactive)	inactive	inactive	–	-0.688% (inactive)	-7.2%	-8.17%	> 20.6 µM (inactive)	–	9.22% (inactive)	–	6.42% (inactive)	–	–
CC(C)C[C@H]1C(=O)N2CCC[C@@H]2[C@@]2(O)O[C@](NC(=O)[C@@H]3C=C4c5cccc6[nH]cc(c56)C[C@@H]4N(C)C3)(C(C)C)C(=O)N12	inactive	12.6 µM (active)	-19.6% (inactive)	–	inactive	> 20.6 µM (inactive)	inactive	inactive	inactive	1.16% (inactive)	-5.41%	-4.79%	> 20.6 µM (inactive)	2 µM (active)	–	14.1 µM (active)	–	–	–
Clc1ccc(CS[C@@H](Cn2ccnc2)c2ccc(Cl)cc2Cl)cc1	inactive	–	–	–	–	–	–	–	–	-2.77% (inactive)	-14.6%	-18.3%	–	–	–	–	–	–	–
CC[N@+]1(C)CCC[C@@H](OC(=O)C(O)(c2ccccc2)c2ccccc2)C1	inactive	inactive	-31.8% (active)	–	inactive	> 20.6 µM (inactive)	inactive	inactive	–	-4.06% (inactive)	-4.84%	-5.77%	> 20.6 µM (inactive)	–	–	inactive	–	–	–
CCN1C[C@]2(COC)CC[C@H](O)[C@@]34[C@@H]5C[C@H]6[C@@H](OC)[C@H]5[C@](O)(C[C@@H]6OC)[C@@](O)([C@@H](OC)[C@H]23)[C@@H]14	inactive	inactive	2.57% (inactive)	–	inactive	> 20.6 µM (inactive)	inactive	inactive	–	0.923% (inactive)	-10.9%	-9.81%	> 20.6 µM (inactive)	–	–	inactive	–	–	–
C[C@H](N)[C@@H](O)c1ccccc1	inactive	inactive	10.1% (inactive)	–	inactive	> 20.6 µM (inactive)	inactive	inactive	–	1.99% (inactive)	17%	20.5%	> 20.6 µM (inactive)	–	-2.43% (inactive)	inactive	9.04% (inactive)	–	–
COc1ccc2c(c1OC)C(=O)O[C@H]2[C@H]1c2cc3c(cc2CCN1C)OCO3	inactive	25.1 µM (active) and inactive and 31.6 µM (active)	-1.79% (inactive)	9.14% (inactive)	inactive	–	inactive	inactive	inactive	3% (inactive)	-6.69%	-2.42%	–	–	–	inactive	–	–	–
CNC[C@H](O)c1ccc(O)c(OC)c1	inactive	inactive	3.38% (inactive)	–	inactive	> 20.6 µM (inactive)	inactive	inactive	–	-0.567% (inactive)	7.01%	8.44%	–	–	–	inactive	–	–	–
COc1cc2c(cc1OC)[C@H](C)NCC2	inactive	inactive and 20 µM (active)	4.97% (inactive)	–	inactive	> 20.6 µM (inactive) and > 46 µM (inactive)	inactive	inactive	–	-2.81% (inactive)	-4.52%	-9.32%	> 20.6 µM (inactive) and > 46 µM (inactive)	–	–	inactive	–	–	–
CCN1C[C@@]2(COC)CC[C@H](OC)[C@]34[C@@H]1[C@]1(OCO[C@@]15C[C@@H](OC)C1C[C@H]3[C@H]5[C@@H]1OC)[C@H](O)[C@@H]24	inactive	inactive	-1.05% (inactive)	–	inactive	> 20.6 µM (inactive)	inactive	inactive	–	-0.879% (inactive)	-14.7%	-15%	> 20.6 µM (inactive)	–	–	inactive	–	–	–
